This assay deals with Plasmodium falciparum NF54 gametocytes. Nature of the assay: viability index relative to DMSO control (fraction); higher = less gametocyte killing. Conditions: 12.5 µM, incubation time: 72 h. The method, boiled down:
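The viability index was calculated as the gametocyte particle count over the plate mean of solvent-only wells. For this, P. falciparum NF54 gametocytes of every stage (I–V) were held with compound at 12.5 µM for 72 hr at 37°C under low oxygen in 384-well plates. MitoTracker Red CMXRos staining for 20 min was followed by transfer of 5 µl into 40 µl of 500 nM dye in serum-free medium, with three fields imaged after 30 min.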

The mark [1] stands for this setting: gametocyte stage: Stage I viability index.
Setting [2] is: gametocyte stage: Stage II viability index.
Setting [3] is: gametocyte stage: Stage III viability index.
The mark [4] stands for this setting: gametocyte stage: Stage IV viability index.
Where [5] appears, read: gametocyte stage: Stage V viability index.

`COc1ccc(C(=O)C2CC2c2ccc(Cl)cc2)cc1` (stereo not given): the viability index under setting [1] amounted to 1.01; the viability index under setting [2] is 0.968; the viability index under setting [3] is 1.03; the viability index under setting [4] amounted to 0.93; the viability index under setting [5] is 0.558.

`CCOC(=O)C1=C(c2ccccc2)N=c2sc(=Cc3cc(C)n(-c4ccc(F)cc4)c3C)c(=O)n2C1c1cccc(OC)c1OC` (stereo not given) returned a viability index under setting [1] of 0.806; a viability index under setting [2] of 0.787; a viability index under setting [3] of 0.996; a viability index under setting [4] of 0.839; a viability index under setting [5] of 0.703.

Consider `COc1ccc(C=C2SC(=N)N(c3ccccc3OC)C2=O)cc1`, for which the viability index is, setting by setting: under setting [1], 0.642; under setting [2], 0.916; under setting [3], 0.942; under setting [4], 0.769; under setting [5], 0.923.

`COc1cc(OC)c(N(C)C(=O)c2cc3c(s2)-c2ccccc2S(=O)(=O)C3)cc1Cl`: the viability index is 0.00884 under setting [1]; 0.00676 under setting [2]; 0.0212 under setting [3]; 0.131 under setting [4]; 0.022 under setting [5].

On to `N=c1c2ccccc2nnn1-c1cccc(C(F)(F)F)c1`, for which the viability index reads like this: under setting [1], 0.988; under setting [2], 0.714; under setting [3], 1.02; under setting [4], 0.785; under setting [5], 0.87.

For `O=C(Nc1ccsc1C(=O)NC1CCCCC1)c1ccc(F)cc1`, the viability index is 0.93 under setting [1]; 0.729 under setting [2]; 0.965 under setting [3]; 0.933 under setting [4]; 0.945 under setting [5].

Turning to `CC(C)(C)C(=O)Nc1ccc(C(=O)Nc2cccc(-c3nc4ccccc4[nH]3)c2)cc1`, the viability index runs as follows: under setting [1], 0.111; under setting [2], 0.592; under setting [3], 0.694; under setting [4], 0.833; under setting [5], 0.604.

Regarding `COc1ccc(C2c3ccc4ccccc4c3Oc3ncn(CCCN(C)C)c(=N)c32)cc1` (stereo not given), the viability index was found to be 0.0367 under setting [1]; 0.0483 under setting [2]; 0.0339 under setting [3]; 0.0316 under setting [4]; 0 under setting [5].

In the case of `COc1cccc(Nc2nc(NCCO)c3ccccc3n2)c1`, the viability index is, setting by setting: under setting [1], 0.134; under setting [2], 0.581; under setting [3], 0.728; under setting [4], 0.854; under setting [5], 0.538.

As for `CC(C)(C)c1ccc(O)c(CNC2CCCCC2)c1`, the viability index was 0.256 under setting [1]; 0.329 under setting [2]; 0.482 under setting [3]; 0.571 under setting [4]; 0.462 under setting [5].

As for `CSc1ccccc1C(=O)Nc1nc(-c2ccccn2)cs1`, the viability index is 0.242 under setting [1]; 0.181 under setting [2]; 0.321 under setting [3]; 0.362 under setting [4]; 0.132 under setting [5].

`CCOC(=O)c1cnc2c(C)cc(C)cc2c1Nc1ccc(OC)c(OC)c1`: the viability index is, setting by setting: under setting [1], 1.09; under setting [2], 0.998; under setting [3], 1.19; under setting [4], 0.845; under setting [5], 0.978.

For the compound `O=C(NC1CCCCC1)C(c1cccs1)N(CCc1ccccc1)C(=O)c1ccco1` (stereo not given), the viability index reads like this: under setting [1], 0.98; under setting [2], 0.838; under setting [3], 1; under setting [4], 1.04; under setting [5], 0.961.

Regarding `COc1ccc(C2=C(c3ccc(OC)cc3)C3(c4ccccc4)C(=O)C2(c2ccccc2)C2C(=O)N(c4ccc(C)cc4)C(=O)C23)cc1` (stereo not given), the viability index is, setting by setting: under setting [1], 0.682; under setting [2], 0.679; under setting [3], 0.949; under setting [4], 1.02; under setting [5], 0.967.

Turning to `Cc1ccc(NC(=O)Nc2cccc(Cl)c2)cc1F`, the viability index is, setting by setting: under setting [1], 0.64; under setting [2], 0.599; under setting [3], 0.832; under setting [4], 0.827; under setting [5], 0.582.

Regarding `CCc1ccc(Nc2cc(C)c3ccc(O)cc3n2)cc1`, the viability index worked out at 0.238 under setting [1]; 0.256 under setting [2]; 0.706 under setting [3]; 0.827 under setting [4]; 0.945 under setting [5].

`CCOC(=O)c1cnc2ccc(OC)cc2c1NCc1ccccc1` registered a viability index under setting [1] of 0.309; a viability index under setting [2] of 0.535; a viability index under setting [3] of 0.991; a viability index under setting [4] of 0.835; a viability index under setting [5] of 0.87.

Turning to `Fc1ccc2[nH]c3c(NCCCN4CCOCC4)ncnc3c2c1`, the viability index under setting [1] was found to be 0.053; the viability index under setting [2] is 0.564; the viability index under setting [3] turned out to be 0.873; the viability index under setting [4] was determined as 0.866; the viability index under setting [5] was found to be 0.78.

For the compound `O=C(NC1CCN(Cc2ccccc2)CC1)c1cc(-c2ccncc2)nc2ccc(Cl)cc12`, the viability index under setting [1] was 0.601; the viability index under setting [2] came to 0.662; the viability index under setting [3] is 1.08; the viability index under setting [4] came out at 0.994; the viability index under setting [5] was 0.791.

On to `Cc1c(C)n(CC(O)CNC2CCCCC2C)c2ccccc12` (stereo not given), for which the viability index is, setting by setting: under setting [1], 0.0939; under setting [2], 0.217; under setting [3], 0.644; under setting [4], 0.766; under setting [5], 0.923.

Take `COc1cccc(Cn2c(Oc3ccccc3)nc3c2c(=O)n(C)c(=O)n3C)c1`: the viability index was found to be 0.892 under setting [1]; 0.853 under setting [2]; 0.993 under setting [3]; 1.06 under setting [4]; 1.16 under setting [5].

Regarding `CCCCc1c(CCC)c(=N)c2ccccc2n1C`, the viability index under setting [1] was found to be 1.05; the viability index under setting [2] was 0.911; the viability index under setting [3] amounted to 1; the viability index under setting [4] was found to be 0.918; the viability index under setting [5] is 0.701.

On to `CCOc1c(Cl)cc(CNCC(O)c2ccccc2)cc1OC` (stereo not given), for which the viability index under setting [1] stood at 0.231; the viability index under setting [2] is 0.272; the viability index under setting [3] is 0.793; the viability index under setting [4] was determined as 0.918; the viability index under setting [5] was determined as 0.714.

Regarding `O=C(NNc1cc(N2CCCC2)nc(N2CCCC2)n1)c1ccccc1`, the viability index is, setting by setting: under setting [1], 0; under setting [2], 0.00749; under setting [3], 0.275; under setting [4], 0.516; under setting [5], 0.377.

With `CN1CCN(c2nc(Nc3ccc(O)cc3)nc3ccccc23)CC1`, the viability index was 0.0262 under setting [1]; 0.247 under setting [2]; 0.796 under setting [3]; 0.927 under setting [4]; 0.74 under setting [5].

As for `COc1ccc(N2CCN(C(CNC(=O)C3CCCCC3)c3ccc4c(c3)OCO4)CC2)cc1` (stereo not given), the viability index by setting is: under setting [1], 0.912; under setting [2], 0.986; under setting [3], 1.04; under setting [4], 0.86; under setting [5], 0.758.

With `CCN(CC)c1cc(C)c2cc(NC(=O)c3cccc(OC)c3)ccc2n1`, the viability index came out at 0.154 under setting [1]; 0.563 under setting [2]; 0.864 under setting [3]; 0.967 under setting [4]; 1.01 under setting [5].

On to `CCN(CC)CCn1c(=N)n(CC(O)c2ccc(Cl)c(Cl)c2)c2ccccc21` (stereo not given), for which the viability index under setting [1] turned out to be 0.00552; the viability index under setting [2] is 0.057; the viability index under setting [3] came to 0.0608; the viability index under setting [4] was 0.0851; the viability index under setting [5] is 0.121.

Take `COc1ccc(C2Sc3ccccc3N=C3C2=C(O)c2ccccc23)cc1` (stereo not given): the viability index runs as follows: under setting [1], 0.64; under setting [2], 0.882; under setting [3], 0.967; under setting [4], 1.08; under setting [5], 0.956.

The values are drawn from the supplement of paper PMC4723716.
